According to PubChem BioAssay:

Biological target: Epidermal growth factor receptor (Homo sapiens) (UniProt P00533)
Test: compounds binding epidermal growth factor receptor – biochemical, small-molecule microarray, 635 nm fluorescence, primary screen (AID 1104);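 also: score merges 667 nm emission intensity with spot signal to noise over triplicate slides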
Conditions: EGFR binding, higher = more signal

Sequence of Epidermal growth factor receptor (Homo sapiens) (P00533 whole entry, looked up): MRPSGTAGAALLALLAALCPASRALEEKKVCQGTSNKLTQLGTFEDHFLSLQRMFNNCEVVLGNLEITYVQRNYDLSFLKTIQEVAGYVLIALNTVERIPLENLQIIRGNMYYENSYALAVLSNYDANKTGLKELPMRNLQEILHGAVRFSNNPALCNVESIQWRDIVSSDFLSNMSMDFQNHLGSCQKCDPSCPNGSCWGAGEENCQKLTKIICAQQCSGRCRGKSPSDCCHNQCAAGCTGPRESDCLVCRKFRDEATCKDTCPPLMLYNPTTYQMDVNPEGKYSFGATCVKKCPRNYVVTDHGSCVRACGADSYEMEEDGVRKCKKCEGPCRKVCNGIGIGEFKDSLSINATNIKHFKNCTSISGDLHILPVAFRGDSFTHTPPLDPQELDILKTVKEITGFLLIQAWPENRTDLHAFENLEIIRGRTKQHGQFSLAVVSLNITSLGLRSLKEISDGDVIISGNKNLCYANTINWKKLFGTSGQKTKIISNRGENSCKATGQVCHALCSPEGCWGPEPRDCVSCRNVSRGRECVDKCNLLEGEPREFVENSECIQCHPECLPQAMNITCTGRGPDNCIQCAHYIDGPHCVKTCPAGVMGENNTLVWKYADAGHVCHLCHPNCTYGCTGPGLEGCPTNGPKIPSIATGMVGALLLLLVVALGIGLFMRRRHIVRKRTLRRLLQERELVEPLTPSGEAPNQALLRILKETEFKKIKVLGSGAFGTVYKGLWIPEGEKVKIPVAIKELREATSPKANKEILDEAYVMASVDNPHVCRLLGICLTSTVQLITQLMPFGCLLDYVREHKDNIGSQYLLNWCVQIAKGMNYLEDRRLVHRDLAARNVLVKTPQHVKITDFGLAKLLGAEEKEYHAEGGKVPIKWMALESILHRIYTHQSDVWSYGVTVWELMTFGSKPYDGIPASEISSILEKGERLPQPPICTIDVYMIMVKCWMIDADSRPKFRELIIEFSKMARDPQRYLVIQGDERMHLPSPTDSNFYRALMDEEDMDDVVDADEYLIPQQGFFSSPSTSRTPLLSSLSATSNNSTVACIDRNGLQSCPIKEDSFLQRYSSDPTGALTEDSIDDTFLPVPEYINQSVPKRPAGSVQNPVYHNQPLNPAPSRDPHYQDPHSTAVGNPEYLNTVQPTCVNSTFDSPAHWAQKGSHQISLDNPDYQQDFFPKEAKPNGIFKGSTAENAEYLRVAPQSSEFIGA

Q: Which composite z-score does the source give for `COC(=O)[C@H]1N=C(c2ccc(OCCCO)cc2)O[C@H]1c1ccccc1CN=[N+]=[N-]` here?
A: -0.771

Q: Which composite z-score does the source give for `C[N+](C)(C)CCCCNC(=O)[C@H]1C[C@H]2C(=O)NCC(=O)N2[C@H]1c1ccc(O)cc1` here?
A: 1.12

Q: How did the composite z-score turn out when `CN(C)CCCCCCNC(=O)[C@@H]1C[C@@H]2C(=O)NCC(=O)N2[C@@H]1c1ccc(O)cc1` was run?
A: 0.59

Q: `COc1ccc(C#Cc2ccc3c(c2)[C@]2(C(=O)N3)[C@H](c3ccc(OCCO)cc3)N3[C@H](c4ccccc4)[C@H](c4ccccc4)OC(=O)[C@H]3[C@@H]2C(=O)N2CCN(c3ncccn3)CC2)cc1` was tested. Which composite z-score did it give?
A: 0.176

Q: For `[N-]=[N+]=NCc1ccccc1[C@H]1OC(c2ccc(OCCCO)cc2)=N[C@@]1(Cc1ccccc1)C(N)=O`, which composite z-score is on record?
A: -0.43

Q: How did the composite z-score turn out when `C#CCOC(=O)N[C@H](C=CCCCC)c1ccccc1` was run?
A: 0.241

Q: With `COc1cccc(C[C@H]2C[C@@H](CO[Si](C(C)C)(C(C)C)C(C)C)N3C(=O)[C@]4(C(C)=O)O[C@]23[C@H]2C(=O)N(C)C(=O)[C@H]24)c1` as the compound, how does the composite z-score read?
A: 0.468

Q: `C=C(COC)/C(=C/C[C@@H](OC(=O)c1ccncc1)c1cccc(OCCO)c1)c1cc(C(=O)OC)ccc1OC` was tested. Which composite z-score did it give?
A: 0.29

Q: For `C[N+](C)(C)CCCC[C@@H]1NC(=O)[C@@H]2C[C@H](C(=O)NCCCCCNC(=O)CS)[C@H](c3cccc(OCCO)c3)N2C1=O`, which composite z-score is on record?
A: 0.0868

Q: `CCCCCCCCCCC(O)C1C=CC2C(=O)NC(=O)C2N1Nc1ccccn1` (stereo unspecified) was tested. Which composite z-score did it give?
A: -0.689

Q: Which composite z-score does the source give for `CCOC(=O)C[C@H]1[C@H](OC(=O)c2ccc(C(=O)c3ccccc3)cc2)[C@@H](NC(=O)C2CCCCC2)c2cc(OCCCO)ccc2N1C(=O)Cc1ccc(OC)cc1` here?
A: 0.285

Q: Which composite z-score does the source give for `COc1ccc([Si](C)(C)[C@@H]2[C@@H](CCO)O[C@]3(C(=O)N(Cc4ccc(N5C(=O)c6ccccc6Oc6ccccc65)cc4)c4ccccc43)[C@H]2C)cc1` here?
A: -1.57

Q: For `O=C1O[C@@H](c2ccccc2)[C@@H](c2ccccc2)N2[C@@H](c3ccc(O)cc3)[C@]3(C(=O)Nc4ccc(C#CC5(O)CCCCCC5)cc43)[C@@H](C(=O)N3CCN(c4ncccn4)CC3)[C@H]12`, which composite z-score is on record?
A: -0.0042

Q: Which composite z-score does the source give for `COCCCNC(=O)[C@@]1(C)c2ccccc2C(=O)N(c2ccc(C)cn2)[C@H]1c1ccc(CO)cc1` here?
A: -0.626

Q: With `COc1ccc([Si](C)(C)[C@H]2[C@H](CCO)O[C@@]3(C(=O)N(Cc4cccc(N5CCOC5=O)c4)c4ccccc43)[C@@H]2C)cc1` as the compound, how does the composite z-score read?
A: 0.0733

Q: How did the composite z-score turn out when `O=C(N1CCOCC1)[C@@]1(CCS(=O)(=O)c2ccccc2)COC(c2ccc(OCCCO)cc2)=N1` was run?
A: -0.935

Q: Which composite z-score does the source give for `COCCOC(=O)N1C(=O)[C@@]2(c3cc(C#Cc4ccc(OC)cc4)ccc31)[C@H](C(N)=O)[C@H]1C(=O)O[C@H](c3ccccc3)[C@H](c3ccccc3)N1[C@@H]2c1ccc(OCCO)cc1` here?
A: 0.769

Q: With `C=C[C@H](C)[C@H](OC(=O)Nc1ccc(SC)cc1)c1ccc(O)c2ccccc12` as the compound, how does the composite z-score read?
A: -0.0236

Q: With `C=C(CCCC)/C(=C/C[C@H](OC(=O)c1ccncc1)c1ccc(CO)o1)c1cc(C(=O)OC)ccc1OC` as the compound, how does the composite z-score read?
A: 0.356

Q: `CN1C(=O)C2C=CC(C(O)c3cccc4ccccc34)N(NC(=O)OC(C)(C)C)C2C1=O` (stereo unspecified) was tested. Which composite z-score did it give?
A: -0.0459

Q: `COc1cc2c(cc1OC)CN(C(=O)[C@@H]1[C@H]3C(=O)O[C@H](c4ccccc4)[C@H](c4ccccc4)N3[C@H](c3ccc(OCCO)cc3)[C@@]13C(=O)Nc1ccc(C#CCCO)cc13)CC2` was tested. Which composite z-score did it give?
A: 0.714

Q: With `NCCCCCCNC(=O)[C@H]1C[C@H]2C(=O)N3CCC[C@H]3C(=O)N2[C@H]1c1ccc(O)cc1` as the compound, how does the composite z-score read?
A: 0.386

Q: `C[C@H]1NC(=O)C([C@@H](C)OCc2ccccc2)NC(=O)[C@@]23C(=O)N[C@@H](Cc4ccccc4)C2[C@H](C)[C@@]2(C)O[C@H]2C3/C=C/CC/C=C/CNC1=O` (stereo partly specified) was tested. Which composite z-score did it give?
A: 0.279

Q: `O=C1O[C@@H](c2ccccc2)[C@@H](c2ccccc2)N2[C@@H](c3ccc(O)cc3)[C@]3(C(=O)Nc4ccc(C#CC5=CCCCC5)cc43)[C@@H](C(=O)Nc3nc4ccccc4s3)[C@H]12` was tested. Which composite z-score did it give?
A: 0.381

Q: With `CC(C)(C)N1CC=CC23O[C@@H]4C=CCCOC(=O)C4[C@H]2C(=O)N(CCCO)[C@@H]3C1=O` (stereo partly specified) as the compound, how does the composite z-score read?
A: -0.608

Q: `CN(C)CCCCNC(=O)[C@H]1C[C@H]2C(=O)N[C@@H](CCCC[N+](C)(C)C)C(=O)N2[C@H]1c1cccc(OCCO)c1` was tested. Which composite z-score did it give?
A: 0.126

Q: With `CCCCC(CC)C(O)C1C=CC2C(=O)NC(=O)C2N1Nc1ccccn1` (stereo unspecified) as the compound, how does the composite z-score read?
A: -0.035

Q: How did the composite z-score turn out when `C[N+](C)(C)CCCCCCNC(=O)[C@@H]1C[C@@H]2C(=O)NCC(=O)N2[C@@H]1c1cccc(OCCO)c1` was run?
A: 0.144

Q: With `CCCCC=C[C@@H](NC(=O)CCc1ccccc1)c1ccccc1` as the compound, how does the composite z-score read?
A: 0.51

Q: With `C[N+](C)(C)CCCCCCNC(=O)[C@H]1C[C@H]2C(=O)N3CCC[C@H]3C(=O)N2[C@H]1c1cccc(OCCO)c1` as the compound, how does the composite z-score read?
A: 0.907

Q: With `COc1cccc(C)c1NC(=O)O[C@H]1[C@H](OC(=O)Nc2ccccc2)[C@H](OC(=O)Nc2ccccc2)[C@@H](OC)O[C@@H]1CO` as the compound, how does the composite z-score read?
A: -0.0372

Q: How did the composite z-score turn out when `CC(C)NC(=O)[C@@]1(Cc2ccccc2I)c2ccccc2C(=O)N(Cc2ccccc2C(F)(F)F)[C@H]1c1ccc(CO)cc1` was run?
A: -0.251

Q: How did the composite z-score turn out when `COCCCNC(=O)[C@@]1(Cc2ccccc2CN=[N+]=[N-])N=C(c2ccc(OCCCO)cc2)O[C@H]1c1ccccc1N=[N+]=[N-]` was run?
A: 0.15

Q: With `C=C(C)[C@@H]1CC=C(C(O)C2C=CC3C(=O)N(C4CCCCC4)C(=O)C3N2Nc2ccc(OC)cc2)CC1` (stereo partly specified) as the compound, how does the composite z-score read?
A: 0.367

Q: For `C=CCC(OC(C)=O)[C@@H]1[C@@H](N(Cc2ccc(-c3ccccc3)cc2)C(=O)Cc2ccc(OC)cc2)c2cc(OCCCO)ccc2N1C(=O)c1ccc(-c2ccccc2)cc1` (stereo partly specified), which composite z-score is on record?
A: -0.332

Q: How did the composite z-score turn out when `CC(C)=CCCC(C)=CC(O)C1C=CC2C(=O)N(c3ccccc3)C(=O)C2N1Nc1ccc([N+](=O)[O-])cc1` (stereo unspecified) was run?
A: 0.0387
